Compounds with a hit are over-represented: about 4.2% of the library has one in this group of screens.
NALP1 yeast inh: inhibitors of NALP1 inflammasome in yeast | inhibition, % at 10 µM | S. cerevisiae NALP1/ASC/caspase-1 growth, X-gal OD620, 72 h | actives 0.61% (n = 280,000); in the data active = inhibition mostly above about 24%, no sharp cut-off; inactive = mostly below about 32%
NLRP3 yeast inh: NALP3 inhibition in yeast; inhibition, % at 10 µM; Yeast reconstituted NLRP3/ASC/caspase-1, beta-gal luminescence, 24 h; actives 0.39% (n = 330,000);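 active = inhibition of 50% or more; inactive = inhibition below 50%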;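 also: plate controls were induced DMSO wells for no effect and uninduced yeast grown without galactose for full effect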
tim10-1 inh: tim10-1 yeast growth inhibition; S. cerevisiae tim10-1 ts strain growth, BacTiter-Glo, 24 h; inhibition, % at 20 µM; actives 2.2% (n = 330,000); AID 463190;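 active = inhibition of at least 40%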;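 also: mutant grown at 25 °C; 0% = DMSO wells with yeast and 100% = wells holding no yeast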
PfHsp90 set2: reduces growth (ATP signal) of yeast expressing P. falciparum Hsp90. S. cerevisiae expressing PfHsp90, BacTiter-Glo ATP, 48 h; yeast lacking PDR1 and PDR3 efflux regulators. inhibition, % at 9.4 µM. actives 0.32% (n = 310,000);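 active = every replicate shows inhibition above about 80%, whatever the replicate mean, limit read from the data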;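 also: 0% = DMSO neutral controls and 100% = 20 µM radicicol positive controls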
tim23-1 inh: tim23-1 yeast growth inhibition; S. cerevisiae tim23-1 growth, BacTiter-Glo luminescence, 24 h; inhibition, % at 20 µM; actives 1.3% (n = 330,000);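 active = growth inhibition of the mutant yeast at or above 50%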;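 also: temperature-sensitive mutant grown at 25 °C; plate controls were DMSO-treated mutant yeast for no effect and medium wells lacking yeast for full effect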
TIM10 inh: TIM10 yeast growth inhibition | S. cerevisiae TIM10 strain growth, BacTiter-Glo luminescence, 24 h | inhibition, % at 10 µM | actives 1.4% (n = 330,000);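 active = inhibition of 40% or more at the single tested concentration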;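 also: wild-type TIM10 isogenic control strain grown at permissive 25 °C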
tim10-1 conf: tim10-1 yeast growth inhibition, confirmed. shares compounds with tim10-1 inh. S. cerevisiae tim10-1 ts strain growth, BacTiter-Glo, 24 h. inhibition, % at 20 µM. actives 56% (n = 7,400). AID 463213;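 active = inhibition of yeast growth at or above a set limit in either of two repeat tests at 20 µM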;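 also: tim10-1 mutant grown at permissive 25 °C to find synthetic lethal compounds; 0% = DMSO yeast wells and 100% = medium wells without yeast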
Numbers without * were called inactive; . = no result given.

SMILES	NALP1 yeast inh	NLRP3 yeast inh	tim10-1 inh	PfHsp90 set2	tim23-1 inh	TIM10 inh	tim10-1 conf
O=C(COC(=O)c1ncc(Cl)c(Cl)c1Cl)NC1CCCCCC1	.	-0.7	42.8*	.	30.3	11.2	19.2
CSc1nsc(/C=C/Nc2ccc(F)cc2F)c1C#N	5.2	-9.1	46.5*	-1.0	32.0	27.9	40.6*
COc1ccc(S(=O)(=O)N2CCN(C(=O)c3cccc(Cl)c3)CC2)cc1	5.0	15.9	56.3*	2.1	41.0	20.3	26.8
CCO[C@@H]1OC(C(=O)NCc2nc3ccccc3[nH]2)=C[C@H](c2ccc(C(F)(F)F)cc2)[C@H]1CCCO	2.4	21.0	14.7	-25.8	14.5	20.2	.
CCN(CC)S(=O)(=O)c1ccc(N(C)C)c(NC(=O)CSCc2c(C)noc2C)c1	11.7	18.4	28.3	-1.1	18.0	11.9	.
COc1cc2nc(SCc3ccc(Cl)cc3Cl)n(Cc3cccs3)c(=N)c2cc1OC	-3.0	10.3	22.9	20.9	16.2	27.8	.
COc1cc(/C=C(\C#N)c2nc3ccccc3s2)cc([N+](=O)[O-])c1O	-8.7	10.4	45.9*	-12.4	29.1	14.6	28.9
COc1ccc(Cn2c(SCc3cc(C)ccc3C)nc3cc(OC)c(OC)cc3c2=N)cc1	-1.2	28.8	59.1*	.	2.6	-38.7	33.9*
Cc1cc(NC(=O)c2noc3c2CCCC3)nn1Cc1ccc(Cl)cc1	12.2	16.4	44.7*	5.8	26.9	17.4	21.5
O=C(NCCO)c1cc2c([nH]c3ccccc32)c(-c2ccccc2)n1	18.7	10.5	43.4*	5.8	22.9	15.4	13.8
Nc1nc(Sc2ccc([N+](=O)[O-])cc2[N+](=O)[O-])n[nH]1	.	12.6	7.1	-30.8	10.8	3.6	.
Cc1ccc(S(=O)(=O)Nc2ccc(N=Nc3ccc(O)cc3)cc2)cc1	.	42.1	40.3*	-27.7	37.5	33.8	47.2*
CC(=O)Oc1ccc(C(=O)N2c3ccccc3NC(=O)C2C)cc1 (centres undefined)	0.5	9.8	2.1	-23.0	1.0	-6.6	.
CN1CCN(c2ccc(NC(=S)NC(=O)c3cccc4c(Br)cccc34)cc2)CC1	8.3	41.6	46.8*	33.3	-3.0	-1.5	-84.2
O=C(c1ccccc1)N1CCN(C(=S)NCc2ccc3c(c2)OCO3)CC1	16.8	-15.4	9.1	-1.7	-2.0	6.5	.
Cc1ccc(C(=O)N(CC(=O)NC2CCCC2)c2ccccc2Cl)s1	0.1	-3.3	13.6	-3.5	21.3	24.9	.
Cc1cc(C)c(S(=O)(=O)N2CCN(C(=O)C3COc4ccccc4O3)CC2)c(C)c1 (centres undefined)	.	18.3	40.0*	-13.8	44.5	20.9	28.1
COc1cc(OC)cc(C(=O)NCC(=O)OCC(=O)N2CC(C)CC(C)C2)c1 (centres undefined)	3.0	16.0	0.6	14.0	3.5	0.0	.
Cc1ccc(C(C)NC(=O)COC(=O)C2=COCCO2)cc1C (centres undefined)	.	14.1	-2.0	10.5	-4.4	-4.8	.
C#CNC(=O)C1(CC=C)CCNCC1	.	10.8	6.6	12.1	11.4	9.8	.
Cc1ccccc1OC(C)C(=O)Nc1cccnc1 (centres undefined)	6.3	13.5	9.8	-3.0	14.6	7.3	.
O=C(NS(=O)(=O)Oc1ccccc1F)OC[C@@H]1CCCN2CCCCC12 (some centres undefined)	0.1	22.2	-5.9	-2.4	-5.7	-10.0	.
CCn1c(SCc2cccc(C)c2)nnc1-c1ccccc1	3.7	-8.0	47.4*	-22.0	37.3	29.2	29.1
CCSc1c([N+](=O)[O-])c(=O)n(-c2ccccc2)c2ccccc12	.	30.4	46.7*	-20.5	44.6	39.6	45.5*
O=c1c2cc(Cl)ccc2nc(-c2ccc(Cl)c(Cl)c2)n1O	.	24.2	3.4	17.8	49.1	29.5	.
SMILES	NALP1 yeast inh	NLRP3 yeast inh	tim10-1 inh	PfHsp90 set2	tim23-1 inh	TIM10 inh	tim10-1 conf
Nc1c(Cl)cc(-c2[nH]c3cc(C(=O)NCCO)ccc3c(=O)c2O)cc1Cl	3.6	2.0	16.2	0.4	-0.4	9.8	.
CN(CC(=O)Nc1ccc(S(=O)(=O)N2CCCC2)cc1)CC(=O)Nc1cccc(F)c1	12.4	3.5	5.5	.	5.4	-6.3	.
CCc1ccc(NC(=O)CSc2nc(=O)n(CCCN(C)C)c3c2CCC3)cc1	.	8.6	-1.3	.	-4.3	2.5	.
Cc1cc2c(cc1C)C(=O)C(=O)N2	.	.	.	-28.7	.	.	.
C/C(=N\N=C(N)N)c1ccc(C)c(C)c1	-11.0	-2.5	-5.8	-16.7	-1.7	-3.6	.
Cc1ccc(-c2nn(-c3ccccc3)c3[nH]c(=O)c(CNCCN(C)C)cc23)cc1	9.1	.	.	.	.	.	.
CC12CCC(C(=O)NC(c3ccccc3)c3ccccc3)(OC1=O)C2(C)C (centres undefined)	5.1	-1.2	42.0*	.	38.7	21.3	29.5
COc1cccc(C(C(=O)NC2CCCC2)N(CC2CCCO2)C(=O)Cc2cccs2)c1 (centres undefined)	-11.8	5.7	45.2*	10.3	12.5	14.1	21.0
O=C(COC(=O)c1ccccn1)Nc1ncc(C(F)(F)F)cc1Cl	16.9	6.7	3.0	1.7	8.7	-1.8	.
COc1ccc(OC)c(/C=C/C(=O)N2C(=O)c3cccc(N)c3C2=O)c1	10.2	7.3	42.3*	11.0	45.5	39.2	31.5*
N#CC1(Nc2cccc(Br)c2)C(=O)Nc2ccccc21 (centres undefined)	35.0	14.5	41.9*	11.8	37.2	38.7	38.0*
Cc1cccc(/C=N/NC(=O)c2ccc(NC(=O)c3ccc(Cl)cc3)cc2)n1	0.0	19.0	96.4*	-13.5	18.7	6.7	-7.8
CCn1c(C)c(C)c2cc(C(=O)N3CCc4ccccc4C3)ccc21	-2.1	8.7	47.6*	-3.0	47.0	27.5	0.9
COc1ccc(C(=O)Nc2ccc(S(=O)(=O)N3CCN(C)CC3)cc2)cc1	.	19.5	5.3	2.3	-9.5	4.6	.
Cc1cc(C)cc(NC(=O)CN2CCCN(S(=O)(=O)c3ccc(Br)s3)CC2)c1	8.1	10.3	44.2*	21.6	30.6	29.4	24.4
Cc1csc(NC(=O)c2cc3c(s2)CCCC3)n1	22.7	11.1	35.6	-46.4	49.9	36.0	.
Cc1ccc(C(=O)N2CCCC(c3ccc(Cl)cc3)=N2)cc1	-4.4	22.8	30.6	-17.9	29.0	3.9	.
O=C(CSCC(=O)N1CCCCC1)Nc1nc(-c2ccc(Cl)s2)cs1	-8.6	5.4	40.7*	107.9*	43.3	22.5	36.1*
COc1ccc2cc(C)c3nnc(SCc4cccnc4)n3c2c1	10.5	19.6	41.3*	-7.7	29.5	28.3	33.6*
Cc1ccc(C2=NN(C(=O)C3CCCO3)C(c3ccco3)C2)cc1 (centres undefined)	-11.6	10.3	41.1*	12.4	28.5	9.2	18.9

Compound activity deposited in PubChem BioAssay by several laboratories.
